# A number with no mark means an inactive call.
# What was measured:
# Experiment in all cases: log2 ratio of Biotin-Ahx-Ub-VS probe labelling (fragment/DMSO); higher = less target engagement (more negative = stronger competition), active = hit call of the paper (q ≤ 0.05, log2 ratio ≤ -1)
# Conditions in all cases: compound concentration: 200 uM; treatment time: 3 h
# OTUD6B = molecular target: T1, OTUD6B (UniProt Q8N6M0)
# T1 sequence (whole entry): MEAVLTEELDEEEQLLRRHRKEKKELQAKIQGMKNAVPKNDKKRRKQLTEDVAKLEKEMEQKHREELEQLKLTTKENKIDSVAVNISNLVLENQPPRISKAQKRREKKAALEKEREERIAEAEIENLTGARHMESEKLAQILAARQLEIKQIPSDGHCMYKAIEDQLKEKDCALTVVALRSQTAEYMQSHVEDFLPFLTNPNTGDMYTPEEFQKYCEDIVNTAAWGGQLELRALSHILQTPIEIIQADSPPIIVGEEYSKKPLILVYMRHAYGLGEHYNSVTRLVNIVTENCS
# In short: (§1)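 HEK293T lysate (495 µg per sample, in Tris/CHAPS/IGEPAL buffer with protease inhibitors) was exposed in triplicate for 3 h to fragment at 200 µM or to vehicle, then to Biotin-Ahx-Ub-VS at 0.5 µM final for 1 h. Labelled DUBs were enriched on NeutrAvidin, digested with LysC and trypsin, and analysed by diaPASEF LC-MS/MS. Spectronaut label-free quantities were normalised to the global median, and values are average log2 ratios of fragment over vehicle from an unpaired t-test. Only proteins with ≥2 unique peptides were used.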
# OTUD7B = molecular target: T2, OTUD7B (UniProt Q6GQQ9)
# T2 sequence (whole entry): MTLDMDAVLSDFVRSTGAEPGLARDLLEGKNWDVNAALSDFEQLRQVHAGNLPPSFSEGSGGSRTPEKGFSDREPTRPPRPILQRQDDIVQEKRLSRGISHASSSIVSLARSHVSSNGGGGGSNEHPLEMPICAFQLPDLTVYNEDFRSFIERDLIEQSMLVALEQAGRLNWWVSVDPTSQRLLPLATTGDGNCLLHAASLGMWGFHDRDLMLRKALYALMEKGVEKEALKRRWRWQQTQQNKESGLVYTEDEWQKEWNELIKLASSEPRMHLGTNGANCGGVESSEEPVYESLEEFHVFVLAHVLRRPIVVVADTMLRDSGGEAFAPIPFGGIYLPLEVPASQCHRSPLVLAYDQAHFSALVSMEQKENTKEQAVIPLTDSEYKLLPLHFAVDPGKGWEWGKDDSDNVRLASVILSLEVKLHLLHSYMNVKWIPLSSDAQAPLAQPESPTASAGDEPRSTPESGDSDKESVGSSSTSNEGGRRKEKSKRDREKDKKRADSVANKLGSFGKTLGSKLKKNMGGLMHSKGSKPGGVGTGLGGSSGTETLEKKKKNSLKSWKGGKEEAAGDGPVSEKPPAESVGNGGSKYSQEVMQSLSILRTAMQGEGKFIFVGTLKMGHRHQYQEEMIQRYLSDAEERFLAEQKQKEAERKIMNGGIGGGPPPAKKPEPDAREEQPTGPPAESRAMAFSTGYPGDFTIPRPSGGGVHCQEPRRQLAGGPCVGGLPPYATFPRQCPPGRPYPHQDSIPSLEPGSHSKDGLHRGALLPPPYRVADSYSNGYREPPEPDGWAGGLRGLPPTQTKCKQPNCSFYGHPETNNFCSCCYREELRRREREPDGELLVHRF
# In short: as §1
# PRPF8 = PRPF8 (UniProt Q6P2Q9)
# In short: as §1
# PSMD7 = molecular target: T3, PSMD7 (UniProt P51665)
# T3 sequence (whole entry): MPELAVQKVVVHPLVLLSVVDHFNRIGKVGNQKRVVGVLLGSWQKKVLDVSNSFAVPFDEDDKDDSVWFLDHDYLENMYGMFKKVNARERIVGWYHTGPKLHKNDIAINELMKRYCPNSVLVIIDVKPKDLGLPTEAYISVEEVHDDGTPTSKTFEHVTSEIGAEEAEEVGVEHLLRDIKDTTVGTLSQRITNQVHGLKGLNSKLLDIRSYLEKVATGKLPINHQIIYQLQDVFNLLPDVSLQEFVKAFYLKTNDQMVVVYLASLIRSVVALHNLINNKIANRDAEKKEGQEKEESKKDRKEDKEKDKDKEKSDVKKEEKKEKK
# In short: as §1
# UCHL1 = UCHL1 (UniProt P09936)
# In short: as §1
# UCHL3 = molecular target: T4, UCHL3 (UniProt P15374)
# T4 sequence (whole entry): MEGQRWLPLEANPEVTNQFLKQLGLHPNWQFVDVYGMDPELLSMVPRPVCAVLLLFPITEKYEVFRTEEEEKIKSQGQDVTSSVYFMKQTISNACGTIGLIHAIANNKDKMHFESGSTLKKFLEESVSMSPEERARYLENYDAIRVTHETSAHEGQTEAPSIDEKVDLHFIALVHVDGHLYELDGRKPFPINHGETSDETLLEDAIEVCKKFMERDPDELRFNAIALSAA
# In short: as §1
# UCHL5 = molecular target: T5, UCHL5 (UniProt Q9Y5K5)
# T5 sequence (whole entry): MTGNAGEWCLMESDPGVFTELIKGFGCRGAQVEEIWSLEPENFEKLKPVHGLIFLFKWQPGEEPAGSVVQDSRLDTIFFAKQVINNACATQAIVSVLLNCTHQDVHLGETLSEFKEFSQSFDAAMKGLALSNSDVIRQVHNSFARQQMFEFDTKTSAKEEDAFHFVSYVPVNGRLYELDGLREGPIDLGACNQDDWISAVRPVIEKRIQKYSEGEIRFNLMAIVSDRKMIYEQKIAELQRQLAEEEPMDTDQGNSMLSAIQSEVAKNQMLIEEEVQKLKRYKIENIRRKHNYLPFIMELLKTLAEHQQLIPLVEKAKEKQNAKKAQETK
# In short: as §1
# USP10 = USP10 (UniProt Q14694)
# In short: as §1
# USP15 = molecular target: T6, USP15 (UniProt Q9Y4E8)
# T6 sequence (whole entry): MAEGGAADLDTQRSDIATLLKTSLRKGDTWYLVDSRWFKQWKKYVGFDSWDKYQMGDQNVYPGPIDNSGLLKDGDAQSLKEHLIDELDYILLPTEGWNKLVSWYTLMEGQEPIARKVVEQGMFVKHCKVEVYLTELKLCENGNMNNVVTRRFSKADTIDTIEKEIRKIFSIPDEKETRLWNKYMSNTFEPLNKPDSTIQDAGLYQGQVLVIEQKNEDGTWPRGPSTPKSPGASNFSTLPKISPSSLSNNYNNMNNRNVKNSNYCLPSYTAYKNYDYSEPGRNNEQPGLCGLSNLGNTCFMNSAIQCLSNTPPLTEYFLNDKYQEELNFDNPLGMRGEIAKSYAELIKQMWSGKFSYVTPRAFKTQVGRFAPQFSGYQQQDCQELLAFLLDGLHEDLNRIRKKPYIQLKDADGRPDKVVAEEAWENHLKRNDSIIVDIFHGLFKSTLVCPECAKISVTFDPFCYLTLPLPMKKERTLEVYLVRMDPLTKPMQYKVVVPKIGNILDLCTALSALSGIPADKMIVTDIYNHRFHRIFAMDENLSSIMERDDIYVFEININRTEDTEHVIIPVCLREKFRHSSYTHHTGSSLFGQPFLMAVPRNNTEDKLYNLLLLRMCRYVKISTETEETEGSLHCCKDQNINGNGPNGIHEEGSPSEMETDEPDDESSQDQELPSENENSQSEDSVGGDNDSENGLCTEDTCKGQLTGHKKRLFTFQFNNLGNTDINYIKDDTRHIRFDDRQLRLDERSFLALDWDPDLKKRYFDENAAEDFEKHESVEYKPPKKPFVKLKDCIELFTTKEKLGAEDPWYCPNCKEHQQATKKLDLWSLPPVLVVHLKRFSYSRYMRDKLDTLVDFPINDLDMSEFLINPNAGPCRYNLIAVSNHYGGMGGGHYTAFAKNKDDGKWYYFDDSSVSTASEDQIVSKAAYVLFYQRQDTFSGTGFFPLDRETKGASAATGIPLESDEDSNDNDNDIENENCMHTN
# In short: as §1
# USP16 = USP16 (UniProt Q9Y5T5)
# In short: as §1
# Chain of UCHL1 (P09936 whole entry, looked up): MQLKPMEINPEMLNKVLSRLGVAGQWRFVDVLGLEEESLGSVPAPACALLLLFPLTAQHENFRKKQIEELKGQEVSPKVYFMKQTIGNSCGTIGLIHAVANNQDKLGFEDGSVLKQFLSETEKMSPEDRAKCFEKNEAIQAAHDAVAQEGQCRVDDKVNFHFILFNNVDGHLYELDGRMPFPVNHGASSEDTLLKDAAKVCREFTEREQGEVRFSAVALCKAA
# Chain of USP16 (Q9Y5T5 whole entry, looked up): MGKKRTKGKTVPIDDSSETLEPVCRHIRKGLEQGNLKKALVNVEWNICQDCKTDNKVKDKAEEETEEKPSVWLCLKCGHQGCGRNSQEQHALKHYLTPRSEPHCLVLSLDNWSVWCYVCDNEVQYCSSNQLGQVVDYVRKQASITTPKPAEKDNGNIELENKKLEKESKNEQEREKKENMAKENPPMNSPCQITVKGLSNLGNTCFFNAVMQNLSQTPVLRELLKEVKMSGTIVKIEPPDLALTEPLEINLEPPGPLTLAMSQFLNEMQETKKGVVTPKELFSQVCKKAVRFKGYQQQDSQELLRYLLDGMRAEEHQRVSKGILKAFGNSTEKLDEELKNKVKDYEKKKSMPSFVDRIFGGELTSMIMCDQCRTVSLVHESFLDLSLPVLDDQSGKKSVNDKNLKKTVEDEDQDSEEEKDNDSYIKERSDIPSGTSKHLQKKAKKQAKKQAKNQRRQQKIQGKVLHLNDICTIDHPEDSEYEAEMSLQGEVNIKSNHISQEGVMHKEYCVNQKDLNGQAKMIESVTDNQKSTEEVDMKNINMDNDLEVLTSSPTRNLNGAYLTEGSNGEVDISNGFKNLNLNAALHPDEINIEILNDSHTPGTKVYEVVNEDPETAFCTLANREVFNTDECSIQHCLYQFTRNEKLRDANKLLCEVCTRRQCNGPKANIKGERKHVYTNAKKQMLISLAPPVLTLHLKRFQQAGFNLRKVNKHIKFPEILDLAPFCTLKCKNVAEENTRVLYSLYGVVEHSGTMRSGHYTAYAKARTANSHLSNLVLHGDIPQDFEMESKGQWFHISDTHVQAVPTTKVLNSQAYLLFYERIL
# Chain of USP10 (Q14694 whole entry): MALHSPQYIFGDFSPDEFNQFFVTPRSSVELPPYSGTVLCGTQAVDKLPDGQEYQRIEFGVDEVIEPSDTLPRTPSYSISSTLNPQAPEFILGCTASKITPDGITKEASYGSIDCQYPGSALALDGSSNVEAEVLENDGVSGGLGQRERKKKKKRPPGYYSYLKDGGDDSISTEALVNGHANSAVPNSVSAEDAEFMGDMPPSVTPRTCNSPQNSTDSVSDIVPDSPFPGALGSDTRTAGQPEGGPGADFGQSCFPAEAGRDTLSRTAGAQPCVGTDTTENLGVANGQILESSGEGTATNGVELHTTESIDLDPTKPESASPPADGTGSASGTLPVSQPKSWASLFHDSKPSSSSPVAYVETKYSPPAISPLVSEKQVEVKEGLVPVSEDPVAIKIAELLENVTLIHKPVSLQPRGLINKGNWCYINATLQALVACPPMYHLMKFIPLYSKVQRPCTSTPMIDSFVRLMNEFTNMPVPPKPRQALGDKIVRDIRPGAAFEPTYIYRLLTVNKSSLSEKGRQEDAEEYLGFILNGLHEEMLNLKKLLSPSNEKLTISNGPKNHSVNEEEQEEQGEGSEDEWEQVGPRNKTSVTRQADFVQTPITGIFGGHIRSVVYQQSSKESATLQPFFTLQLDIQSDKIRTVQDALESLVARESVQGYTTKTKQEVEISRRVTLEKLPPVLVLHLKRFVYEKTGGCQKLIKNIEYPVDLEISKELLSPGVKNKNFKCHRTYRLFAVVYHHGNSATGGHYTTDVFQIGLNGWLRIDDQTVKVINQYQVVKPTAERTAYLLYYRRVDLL
smiles,measurement,setting,value
O=C(CCl)Nc1ccc(F)cc1F,log2 ratio of Biotin-Ahx-Ub-VS probe labelling,OTUD6B,-0.161
same,log2 ratio of Biotin-Ahx-Ub-VS probe labelling,OTUD7B,-0.881
same,log2 ratio of Biotin-Ahx-Ub-VS probe labelling,PRPF8,-0.105
same,log2 ratio of Biotin-Ahx-Ub-VS probe labelling,PSMD7,-0.179
same,log2 ratio of Biotin-Ahx-Ub-VS probe labelling,UCHL1,-1.47 (active)
same,log2 ratio of Biotin-Ahx-Ub-VS probe labelling,UCHL3,0.078
same,log2 ratio of Biotin-Ahx-Ub-VS probe labelling,UCHL5,-0.242
same,log2 ratio of Biotin-Ahx-Ub-VS probe labelling,USP10,-0.129
same,log2 ratio of Biotin-Ahx-Ub-VS probe labelling,USP15,-0.34
same,log2 ratio of Biotin-Ahx-Ub-VS probe labelling,USP16,0.0073

# Reference: the supplement of paper PMC11732987, “Enantioselective OTUD7B fragment discovery through chemoproteomics screening and high-throughput optimisation” (Communications Chemistry, 2025)
